Assay outcomes: PubChem BioAssay, The Scripps Research Institute Molecular Screening Center
TTR transcr act – TTR transcription activation, primary screen | SH-SY5Y TTR promoter Gaussia luciferase, luminescence; 100% = recombinant luciferase protein wells | activation, % at 16.7 µM | 92,000 compounds, 1.3% hits | AID 1117267;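 active means activation above the mean of all tested compounds plus 3 SD, cut at about 9.5% in these data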;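 further: cells exposed to compounds for one day before reading; 0% = median of all test compound wells on the plate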
TTR inh HuH7 – counter-screen for TTR activators: TTR transcription inhibitors in HuH7 cells; inhibition, % at 16.7 µM; shares compounds with TTR transcr act; 1,100 compounds, 4% hits; HuH7 TTR promoter-Gaussia luciferase reporter, luminescence; AID 1117279;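 active means average inhibition above the solvent-only control wells' mean plus 3 SD, cut at about 15% in these data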;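 further: 0% = cells with DMSO only and 100% = cells with inhibitor control FD; inhibitors lower well luminescence so higher value means more inhibition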
TTR up confirm – human TTR transcription activation, confirmation; shares compounds with TTR transcr act; SHSY5Y TTR promoter Gaussia luciferase, luminescence; 100% = purified Lucia enzyme wells, no cells; activation, % at 16.7 µM; 1,100 tested, under 10 active; AID 1117280;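 active means mean activation above a set limit taken from the earlier primary screen, cut at about 11% in these data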;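 further: 0% = DMSO-treated cells and 100% = recombinant Lucia luciferase without cells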
Active calls of the source: *. The full list was thinned out, with hits kept by preference.

CC1=C(C)CC2(CC1)C(=O)NC(=O)NC2=O was read as TTR transcr act -0.5.
For C[C@H](NC(=O)OCc1ccccc1)C(=O)NC(Cc1ccccc1)P(=O)(Oc1ccccc1)Oc1ccccc1 (stereo partly specified) the results were TTR transcr act 1.1.
Screening COc1ccc(N2C(=O)/C(=C/c3cc(C)n(-c4ccc(C)cn4)c3C)C(=O)NC2=S)c(OC)c1 returned TTR transcr act 10.7*, TTR inh HuH7 -0.7 and TTR up confirm -0.6.
For COC(=O)C1=C(c2c(C)noc2C)C[C@@H]2CC[C@H]1N2C(=O)NCC1CC1 the results were TTR transcr act 2.4.
Screening CN1CCN2c3ccc(N)cc3CC3(C(=O)NC(=O)NC3=O)C2C1 (stereo unspecified) returned TTR transcr act -1.0.
`O=C(N/N=C/c1c(O)n(-c2ccccc2)c(=O)[nH]c1=O)c1ccncc1` gave TTR transcr act 12.8*, TTR inh HuH7 -0.3 and TTR up confirm 0.5.
`O=C(Nc1ccc(Cl)c(Cl)c1)c1ccco1` gave TTR transcr act -2.2.
C=CCn1c(O)c(C(CC)=NCc2ccc3c(c2)OCO3)c(=O)[nH]c1=O was read as TTR transcr act -0.8.
Screening Cc1ccc(-n2c(O)c(/C=N/NC(=O)c3ccncc3)c(=O)[nH]c2=O)cc1 returned TTR transcr act -1.9.
CCc1ccc(OCC(=O)N2CCN(Cc3ccc4c(c3)OCO4)CC2)cc1 was read as TTR transcr act 3.1.
`C[C@]12CC[C@H](OC(=O)CCC(=O)O)CC1=CCC1C2CC[C@@]2(C)C1CC[C@@H]2OC(=O)CCC(=O)O` (stereo partly specified) gave TTR transcr act 0.6.
Screening CCCC(C)C1(CC)C(=O)NC(=O)N=C1N (stereo unspecified) returned TTR transcr act -0.1.
`CC(C)(C)C(=O)N1Cc2cc(N3CCCCC3)ccc2-n2nncc2C1` gave TTR transcr act 0.8.
Screening COc1ccc(OC(=O)N(C)C[C@H]2OCc3cnnn3CCCC(=O)N([C@H](C)CO)C[C@H]2C)cc1 returned TTR transcr act -1.5.
CCCC(=O)NC1=C(N2CC2)C(=O)C(NC(=O)CCC)=C(N2CC2)C1=O was read as TTR transcr act 10.8*, TTR inh HuH7 53.1* and TTR up confirm -2.7.
`Cc1ccc(-n2c(C)cc(/C=C3/C(=O)NC(=O)N(C)C3=O)c2C)cc1` gave TTR transcr act 1.2.
Screening CC(C)=CCN1CC[C@@]2(C)c3cc(O)ccc3C[C@@H]1C2C (stereo partly specified) returned TTR transcr act 2.2.
`CCOC1=C(N2CC2)C(=O)C(OCC)=C(N2CC2)C1=O` gave TTR transcr act -0.8.
`CCn1c(C)cc(/C=C2\C(=O)NC(=O)N(c3ccccc3C)C2=O)c1C` gave TTR transcr act 1.1.
`CCCCn1c(O)c(C(=O)/C=C/c2ccc3c(c2)OCO3)c(=O)[nH]c1=O` gave TTR transcr act 21.1*, TTR inh HuH7 15.2* and TTR up confirm 0.9.
`CC(C)COC(=O)N1Cc2ccccc2-n2nncc2C1` gave TTR transcr act 1.1.
For CN1C(=O)C(Cc2ccccc2)C(=O)N(C)C1=O the results were TTR transcr act 0.3.
Screening CN1C(=O)C(C2CCCCC2)C(=O)N(C)C1=O returned TTR transcr act 0.1.
For Cc1nonc1OCCNCCNc1ccc([N+](=O)[O-])c2cccnc12 the results were TTR transcr act 1.7.
For CCOC(=O)C1=C(N)Oc2c(c(=O)oc3ccccc23)C12C(=O)N(C)c1ccccc12 (stereo unspecified) the results were TTR transcr act 1.6.
For COc1ccc(C(=O)Nc2cccc(S(=O)(=O)NCc3ccco3)c2)cc1 the results were TTR transcr act 10.7*, TTR inh HuH7 -3.2 and TTR up confirm -0.8.
`COc1ccc(Cn2c(N)c(C(=O)NCc3ccco3)c3nc4ccccc4nc32)cc1OC` gave TTR transcr act 2.8.
For COCCOC(=O)C1=C(N)OC(C)=C(C(=O)OC)C12C(=O)Nc1ccccc12 (stereo unspecified) the results were TTR transcr act 0.9.
`O=C1CC=C2C3CC4N(CCC45c4cc(O)c(O)cc4N1C25)CC3=CCBr` (stereo unspecified) gave TTR transcr act -1.3.
For CCCC1(CC(C)CC)C(=O)NC(=O)NC1=O (stereo unspecified) the results were TTR transcr act 5.2.
Cc1cccc(-n2c(O)c(/C=N/NC(=O)c3ccncc3)c(=O)[nH]c2=O)c1 was read as TTR transcr act 1.7.
`O=C(NC(=O)N1CCC2(CC1)OCCO2)c1ccc(Cl)cc1` gave TTR transcr act 0.0.
`CCOC(=O)N1CCC(NC(=O)CCc2nc(C3=CCN(C)CC3)no2)CC1` gave TTR transcr act 10.4*, TTR inh HuH7 2.0 and TTR up confirm 0.0.
For C=CCOC(=O)C1=C(C)OC(N)=C(C#N)C12C(=O)N(CN1CCOCC1)c1ccccc12 (stereo unspecified) the results were TTR transcr act 11.5*, TTR inh HuH7 -10.8 and TTR up confirm 1.4.
Screening O=C(/C=C/c1ccc2c(c1)OCO2)c1c(O)n(CCC2=CCCCC2)c(=O)[nH]c1=O returned TTR transcr act 1.2.
For CCOc1cc(CNCCc2c[nH]c3ccccc23)cc(Cl)c1OC the results were TTR transcr act 1.9.
For CN1C(=O)C(Cc2ccsc2)C(=O)N(C)C1=O the results were TTR transcr act 12.3*, TTR inh HuH7 -8.0 and TTR up confirm -0.2.
For O=C(NC12CC3CC(CC(C3)C1)C2)OC1CN2CCC1CC2 (stereo unspecified) the results were TTR transcr act 12.8*, TTR inh HuH7 -14.7 and TTR up confirm 0.2.
C/C=C1/CC(C)C(C)(O)C(=O)OCC2CCN3CCC(OC1=O)C23 (stereo unspecified) was read as TTR transcr act -0.9.
Screening COC(=O)C1=C(c2ccc(F)cc2OCc2ccccc2)C[C@@H]2CC[C@H]1N2C(=O)N1CCC(O)(c2ccc(Cl)cc2)CC1 returned TTR transcr act -3.5.
For O=C(/C=C/c1ccccc1)N1Cc2ccccc2-n2nncc2C1 the results were TTR transcr act 0.6.
Screening COc1cc(NC(=O)CN2C3CCC2CC(O)(c2cccnc2)C3)cc(OC)c1 (stereo unspecified) returned TTR transcr act 4.0.
O=C(O)C1C2c3ccccc3C(=O)C1(C(=O)O)c1ccccc12 (stereo unspecified) was read as TTR transcr act 5.9.
For CCCC(=O)Nc1ccc(N2CCN(CC)CC2)c(Cl)c1 the results were TTR transcr act -0.5.
`Cc1ncoc1C(=O)NCC1=C(c2ccc3ccccc3c2)C[C@@H]2CC[C@H]1N2Cc1ccco1` gave TTR transcr act -0.1.
